Screening data: PubChem, National Center for Advancing Translational Sciences (NCATS)
Most compounds without a hit are left out; they make up all but 0.34% or so of the library.
Vif-APOBEC3F blk – blocks the Vif interaction with APOBEC3F; HeLa A3F-eYFP + Vif (tagged APOBEC3F with the HIV-1 protein that degrades it), YFP fluorescence increase; Potency, µM (highest dose often 46.1 µM); actives 0.2% (n = 390,000); further: nearly all actives have a fitted effect of over 65% in size
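Fluorescence increase (Ex 488/Em 500-530) after overnight compound treatment at 37 deg C flags inhibition of Vif-driven A3F-eYFP loss in stable HeLa A3F-eYFP/Vif cells seeded overnight beforehand.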
Vif-A3G inh – inhibitors of Vif-APOBEC3G interaction | HeLa A3G-eYFP + Vif (tagged APOBEC3G with the HIV-1 protein that degrades it), YFP fluorescence, overnight | Potency, µM (doses to about 46.1 µM), actives largely listed as inhibitors | actives 0.076% (n = 410,000); further: nearly all actives have a fitted effect of over 60% in size
Target sequence (Q9HC16 whole entry, looked up): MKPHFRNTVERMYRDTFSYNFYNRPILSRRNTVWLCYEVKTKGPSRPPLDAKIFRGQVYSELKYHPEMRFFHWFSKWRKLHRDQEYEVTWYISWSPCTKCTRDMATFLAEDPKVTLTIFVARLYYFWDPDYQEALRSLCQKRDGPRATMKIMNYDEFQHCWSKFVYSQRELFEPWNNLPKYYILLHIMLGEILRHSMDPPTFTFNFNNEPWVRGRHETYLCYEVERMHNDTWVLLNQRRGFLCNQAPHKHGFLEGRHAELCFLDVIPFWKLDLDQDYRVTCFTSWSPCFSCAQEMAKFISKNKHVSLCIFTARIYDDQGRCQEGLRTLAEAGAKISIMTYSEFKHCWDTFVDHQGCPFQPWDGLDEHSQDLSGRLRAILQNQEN
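HeLa cells stably expressing Vif and C-terminally eYFP-tagged A3G, seeded overnight at 37 deg C, then exposed to compound by pintool overnight at 37 deg C. Rise in yellow fluorescence (Ex 488/Em 500-530, Acumen) marks blocked Vif-driven A3G degradation.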
Epigenetic reg – epigenetic control regulation, reporter derepression | murine LDR cells, GFP reporter derepression, 30 h | Potency, µM (titrated, usually from 53.9 µM), hits mostly activators | actives 0.2% (n = 280,000) | AID 1865; further: nearly all actives have a fitted effect of over 60% in size
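Reporter derepression read as number of fluorescent GFP-positive objects, 20-120 um in size, counted by laser-scanning cytometer. Mouse LDR line with an epigenetically silenced CMV-GFP locus; compound incubation 30 h, 37 C.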
C127i cell count – changes parental c127i cell counts in epigenetic modulator counter-screen; shares compounds with Epigenetic reg; mouse c127i parental cells, fluorescent cell count, 30 h; Potency, µM, usual class: activators; actives 20% (n = 60); AID 493065
HCC4017 tox – epigenetic modulators: cytotoxicity in HCC4017 lung cancer cells. Potency, µM (series often up to 46.1 µM), usual class: cytotoxic. shares compounds with Epigenetic reg. actives 30% (n = 45). HCC4017 NSCLC viability, CellTiter-Glo ATP luminescence, 72 h
H358 viab – epigenetic modulators: cytotoxicity in H358 lung cancer cells; Potency, µM (titrated, usually from 46.1 µM), actives largely listed as cytotoxic; shares compounds with Epigenetic reg; H358 NSCLC viability, ATP luminescence, 72 h; actives 30% (n = 45)
A number is an active result; . = inactive; ? = inconclusive; / = no result shown. The call rests on the fitted dose curve; in most records, active means well fitted curve in the direction sought with a large enough effect; inconclusive means small, poorly fitted or top-dose-only effect, or another doubt; inactive means no such curve, though single readings can be large; an effect the other way counts as inactive or inconclusive.

SMILES	Vif-APOBEC3F blk	Vif-A3G inh	Epigenetic reg	C127i cell count	HCC4017 tox	H358 viab
CCOC(=O)c1cc2c(=O)n3ccccc3nc2n(Cc2ccco2)c1=NC(=O)c1ccc(Br)cc1	?	.	?	28µM	/	/
Oc1ccc(CN2CCN(c3ccccc3)CC2)c2cccnc12	.	.	3.5µM	/	/	/
Oc1ccc(CN2CCCCC2)c2cccnc12	.	.	?	/	/	/
CCCN(CCC)CCCNC(=O)C1CCN(c2nc3ccc(CC)cc3s2)CC1	.	.	.	/	/	/
CN(C)c1ccc(/C=C(/C(=O)c2ccc(Cl)cc2Cl)n2cncn2)cc1	?	12.6µM	?	/	/	/
O=C(CSc1cccc[n+]1[O-])c1ccccc1Br	.	.	3.55µM	.	.	.
O=Nc1c(O)[nH]c2ccc(F)cc12	.	.	.	/	/	/
CC(C)(C)n1ncc2c(=O)n(Cc3ccccc3CS(=O)(=O)c3ccccc3)cnc21	/	.	/	/	/	/
O=C(CSc1nc2ccccc2n1Cc1cccc(Cl)c1)N1CCN(c2ccc(F)cc2)CC1	.	.	.	/	/	/
Cc1cccc(-c2noc(CN(C(=O)COc3ccc(Br)cc3C)C(C)C)n2)c1	.	.	.	/	/	/
CCOc1ccc(NC(=O)CN2CCSc3ccc(S(=O)(=O)N4CCCC4)cc32)cc1	.	.	.	/	/	/
O=C(CCC(=O)N1CC2CCCN2c2ccccc21)NCc1ccc(F)cc1 (stereo not given)	.	.	.	/	/	/
COC(=O)c1sccc1NC(=O)c1ccc2c(c1)OCO2	.	.	.	/	/	/
COc1ccc(NC(=O)CSc2nc3c(oc4ccccc43)c(=O)n2Cc2ccco2)cc1Cl	8.91µM	?	3.55µM	.	11.2µM	15.8µM
Cc1cc2c(cc1S(=O)(=O)Nc1cccc(Cl)c1C)OCCN2C	.	.	.	/	/	/
COc1ccccc1N1CCN(C(=O)c2cc3c(=O)n(Cc4ccco4)ccc3nc2C)CC1	.	.	.	/	/	/
CN1CCN(CCNC(=O)c2cnn(-c3ccc(Cl)cc3)c2C2CCN(C(=O)OC(C)(C)C)CC2)CC1	.	.	.	/	/	/
COc1ccc(C=C2NC(=S)NC2=O)cc1	.	.	/	/	/	/
C#CCN1C(=O)S/C(=C\c2ccc(-c3ccc(C(=O)O)cc3C)o2)C1=O	.	.	/	/	/	/
CC(=O)Nc1nonc1-c1nnc(SCC(=O)Nc2cccc(F)c2)n1-c1ccccc1	.	.	.	/	/	/
Cc1ccccc1-c1nc(C(N)=O)c2c(n1)n(-c1ccc3c(c1)OCO3)c(=O)n2C	.	.	.	/	/	/
CC(=O)NC(CC(C)C)C(=O)NC(Cc1ccccc1)C(N)=O (stereo not given)	.	.	.	/	/	/
CN(c1ccccc1)S(=O)(=O)c1nnc(NC(=O)c2ccccc2)s1	.	.	7.1µM	.	.	.
CC1=C/C(=N\NC(=S)Nc2cccnc2)CC(C)(C)C1	?	.	6.31µM	.	?	.
Cc1cc(NCc2ccccn2)n2nc(C)c(-c3ccccc3)c2n1	.	.	?	/	/	/
SMILES	Vif-APOBEC3F blk	Vif-A3G inh	Epigenetic reg	C127i cell count	HCC4017 tox	H358 viab
CC(C)(C)n1ncc2c(=O)n(Cc3ccc(C#N)cc3F)cnc21	/	.	/	/	/	/
CC(C)Oc1ccc(CNC(=O)CCn2c(=O)c3cccn3c3ccc(F)cc32)cc1	.	.	.	/	/	/
COC(=O)c1ccc(NC(=O)C2CCN(S(=O)(=O)c3ccc4c(c3)CCCN4C(C)=O)CC2)cc1	.	.	.	/	/	/
COc1ccc(Nc2nc3c(S(=O)(=O)c4ccccc4)nnn3c3ccc(Cl)cc23)cc1	?	?	?	.	/	/
O=C(NN1C(=O)c2ccccc2NC1c1ccc([N+](=O)[O-])o1)c1ccccc1 (stereo not given)	.	.	.	/	/	/
Cc1cccc(Cn2cnc3c(cnn3C(C)(C)C)c2=O)c1	/	.	/	/	/	/
Cc1cc(NC(=O)C2CCCN(S(=O)(=O)c3cccc4nonc34)C2)ccc1Br (stereo not given)	?	.	?	31.6µM	/	/
COc1ccc(CNC(=O)CCC(=O)N2CCSc3ccccc32)cc1	.	.	?	/	/	/
Cc1ccc(CSc2nc(-c3cccs3)ccc2C#N)cc1	.	?	.	/	/	/
NC(=S)N/N=C/c1ccc(C(F)(F)F)cc1	.	.	.	/	/	/
C(=N\NC1=Nc2cccc3cccc1c23)/c1ccccn1	.	.	?	/	/	/
COc1cc2nc(/C=C/c3ccc(N(C)C)cc3)sc2cc1SC	8.9µM	?	11µM	/	/	/
Cc1ccc(C(C)C)c(OCc2ccc(C(=O)N/N=C/c3cccc(O)c3O)cc2)c1	.	.	?	.	2µM	0.56µM
Cc1ccc(C(=O)NCCCNc2ccc(C(F)(F)F)cc2[N+](=O)[O-])cc1	?	.	.	/	/	/
CCOc1ccccc1NC(=O)CC1Nc2cc(C)c(C)cc2NC1=O (stereo not given)	.	.	.	/	/	/
